Assay outcomes: PubChem, National Center for Advancing Translational Sciences (NCATS)
PNC inhibitor: perinucleolar compartment assembly inhibition; PC3M PTB-GFP, PNC prevalence imaging, 16 h; stronger effect = lower value; activity change (PNC), negative = inhibition, % at 10 µM; actives 3.1% (n = 140,000); AID 2417;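 active = readout at or below -70, meaning at least 70% loss of cells showing the perinucleolar compartment, a nuclear body marking cancer cells; inconclusive = readout between -30 and a set limit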
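Read-out is percentage of cells bearing a perinucleolar compartment, from automated 20x imaging of fixed, Hoechst-stained PC3M PTB-GFP cells. Cells were seeded 4 h, then exposed 16 h to compound (23 nl of library stock) in duplicate plates.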
12-hLO inh: blocks human 12-lipoxygenase activity | Potency, µM (titrated, usually from 57.1 µM), most hits filed as inhibitors | purified 12-hLO, xylenol orange hydroperoxide absorbance | AID 1452 | P18054 | actives 0.12% (n = 150,000); note: nearly all actives have a fitted effect of over 55% in size
Target sequence (P18054 whole entry, looked up): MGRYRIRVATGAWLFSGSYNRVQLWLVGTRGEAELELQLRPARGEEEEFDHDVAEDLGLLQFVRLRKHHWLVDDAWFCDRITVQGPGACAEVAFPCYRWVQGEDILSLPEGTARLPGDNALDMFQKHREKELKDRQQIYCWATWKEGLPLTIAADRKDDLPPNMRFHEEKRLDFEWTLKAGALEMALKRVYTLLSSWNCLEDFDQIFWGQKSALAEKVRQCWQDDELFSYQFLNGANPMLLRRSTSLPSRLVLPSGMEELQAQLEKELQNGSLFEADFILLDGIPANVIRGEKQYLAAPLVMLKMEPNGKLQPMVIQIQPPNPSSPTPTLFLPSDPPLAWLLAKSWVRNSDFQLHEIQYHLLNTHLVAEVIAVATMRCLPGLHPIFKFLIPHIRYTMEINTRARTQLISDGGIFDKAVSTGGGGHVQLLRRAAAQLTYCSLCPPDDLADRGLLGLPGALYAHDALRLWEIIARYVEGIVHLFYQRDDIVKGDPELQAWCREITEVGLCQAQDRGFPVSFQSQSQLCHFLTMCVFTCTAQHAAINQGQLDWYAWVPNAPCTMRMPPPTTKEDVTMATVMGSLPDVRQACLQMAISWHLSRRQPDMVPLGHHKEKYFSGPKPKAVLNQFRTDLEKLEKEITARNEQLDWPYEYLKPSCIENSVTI
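Hydroperoxide formation by human 12-lipoxygenase from 40 uM arachidonic acid was followed colorimetrically via ferric-xylenol orange complex, using the 573/405 nm absorbance ratio. Enzyme concentration was 150 nM, with 30 min reaction at room temperature.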
15-hLO-2 inh: inhibitors of human 15-lipoxygenase 2 (ALOX15B). actives 0.56% (n = 110,000). Potency, µM (titrated, usually from 57.1 µM), usual class: inhibitors. AID 881. purified 15hLO-2, xylenol orange hydroperoxide absorbance; note: nearly all actives have a fitted effect of over 60% in size
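Screening format was qHTS against 50 nM purified 15hLO-2 in Hepes pH 7.5 with detergent. Activity follows hydroperoxide formation from 45 uM arachidonic acid, measured as 573:405 nm absorbance ratio of the ferric-xylenol orange complex.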
Numbers stand for hits; - = inactive; ? = inconclusive; . = not tested or not shown; [ ] = remark or other dose. Compounds with a hit are over-represented: about 3.1% of the library has one in this group of screens. Unless noted, calls come from the whole dose curve; as a rule, active = well fitted curve in the direction sought with a large enough effect; inconclusive = small, poorly fitted or top-dose-only effect, or another doubt; inactive = no such curve, though single readings can be large; an effect the other way counts as inactive or inconclusive.

SMILES	PNC inhibitor	12-hLO inh	15-hLO-2 inh
Cc1nn(Cc2c(Cl)cccc2Cl)c(C)c1NC(=O)c1cc(C(C)C)on1	-102	-	-
Cc1cc(N2CCCC2)n2nc(C)nc2n1	-84	-	.
CC(C)C(=O)c1cn(CC(=O)NCc2ccco2)c2ccccc12	-100	-	.
O=C(c1ccccc1)N1CCCc2ccccc21	-	-	.
COCCn1nnnc1CN1CCC(NC(=O)c2ccc(Br)cc2)CC1	-100	-	.
CCCCC(CC)C/C=C1\CC(C(=O)OCC)Oc2ccccc21 (centres undefined) (tested in a mixture with another compound)	.	-[0.00818 µM]	-[0.0915 µM]
COc1ccc(S(=O)(=O)N(CC(=O)N2CCOCC2)Cc2ccccc2)cc1	-	-	.
CC(=O)OC1CC(O)C(C)(C)C2CC(OC(C)=O)[C@]3(C)C(CC[C@@]4(C)C(c5ccoc5)OC(=O)C5OC534)[C@]12C (some centres undefined)	.	-	-
COc1cccc(CNc2cnc3ccccc3c2)c1O	-	-	.
C/C(=N\NC(=O)Nc1ccccc1)c1ccc2ccccc2c1	-	-	.
O=C(c1cccc(F)c1)N1CCC2(CC1)CCN(c1ccncc1)CC2	.	-	-
CC(=O)N[C@@H](CC(=O)O)C(=O)N[C@@H](CCC(=O)O)C(=O)O	.	-	-
O=C(Nc1ccc(Cl)cc1)C1CCC(=O)N1Cc1ccccc1Cl (centres undefined)	-90.4	-	-
O=c1c(-c2ccccc2)c(O)c2cccc3c2n1CCC3	-	-	-
O=C(O)Cn1cnc2scc(-c3cccs3)c2c1=O	-	-	-
Cc1ccc(C(=O)ON=C2CCN(S(=O)(=O)c3ccccc3)CC2)cc1	-	-	.
CCCCC[C@H](O)c1cccc(OCc2ccc3ccccc3n2)c1	.	-	-
O=C(CNC(=O)c1ccco1)NCC(=O)OC(C(=O)c1ccccc1)c1ccc(Cl)cc1 (centres undefined)	-100	-	.
CN(C)c1ccc(-c2cncnc2NCc2cccnc2)cc1	.	.	-
Clc1ccc(Oc2nc(Oc3ccc(Cl)cc3)nc(N3CCOCC3)n2)cc1	-	-	-
COCc1cc(C)nc2sc(C(=O)OC)c(N)c12	-	-	-
CCn1c(CNc2ccc(F)cc2)nnc1SCC(=O)OC1CCCCC1	-114	-	-
O=C(O)C1Cc2ccccc2CN1C(=O)c1ccccc1 (centres undefined)	-97	-	-[11.4 µM]
O=C(/C=C/c1c(Cl)cccc1Cl)n1cccn1	-95	-	.
COc1cc2c(c(OC)c1OC)C(c1ccc(C)cc1)CC(=O)O2 (centres undefined)	.	-[0.00818 µM]	-[0.0915 µM]
SMILES	PNC inhibitor	12-hLO inh	15-hLO-2 inh
O=C(O)C1Cc2ccccc2CN1C(=O)c1ccccc1Cl (centres undefined)	-	-	-
COc1ccc(C2SCCN2C(=S)Nc2ccc(Cl)cc2)cc1 (centres undefined)	-	-	.
O=c1c(-c2ccc(F)cc2)nc2cnc(Oc3cccc(Cl)c3)nc2n1C[C@H]1CCCO1	.	.	-
N#C/C(=C/c1ccc(N2CCCCC2)o1)c1cccc(F)c1	-	-	10µM
COc1ccc(NC(=O)N2CC3(CCN(S(C)(=O)=O)CC3)C2)cc1	.	-	-
Nc1c(N2CCCCC2)c(=O)[nH]c(=O)n1-c1ccccc1	-84	-	-
COC(=O)[C@@]1(Cc2ccc(F)cc2)[C@H]2c3cc(C(=O)N(C)C)n(Cc4cccc5ccccc45)c3C[C@H]2CN1C(=O)c1ccccc1	.	-	-
NCC[C@H]1CCC[C@H](CCN)N1	.	-	-
CC(Oc1ccc(F)cc1)C(=O)/C=C\N(C)C (centres undefined)	-88.4	-	-
O=C(O)Cc1nc2nc3c(c(=O)n2[nH]1)CCCC3	-	-	-
O=C(CCCOc1ccc(Cl)cc1)N1CCCCC1	-	-	-
CCN(CC)C(=O)c1sc(NC(=O)c2cccnc2)c(C(=O)OC)c1C	-	-	.
Cc1nn(-c2ccccc2)c(C)c1C(=O)OCC(=O)NC12CC3CC(CC(C3)C1)C2	-	-	?
NS(=O)(=O)c1ccc(NCc2nc3ccccc3[nH]2)cc1	.	-[11.4 µM]	-[11.4 µM]
C#CC[N+](C)(C)CCCCCCCCCC	?	-	.
CCN(CC)c1nc2n(c(=O)n1)CCN2CC	-	-	-
CN(C(=O)CCc1nc2ccccc2s1)c1ccccc1	-112	-	-
c1ccc(CNc2ccnc(-c3cccnc3)n2)cc1	.	.	-
Cc1ccc(S(=O)(=O)C(C#N)c2nc3ccccc3nc2N2CCCC2)cc1 (centres undefined)	-	28µM	?
C[C@@H](C(=O)O)/C(=C/c1ccc2c(c1)OCO2)C(=O)O	.	-[11.4 µM]	-[11.4 µM]
CCN(CC)c1ccc(/C=N/NC(=S)NCc2ccccc2)cc1	-	25µM	?
COC(=O)c1ccc(NC(=O)C2CCCN2S(=O)(=O)c2ccc(C)cc2)cc1 (centres undefined)	-119	-	.
CCOc1ccc(NC(=O)CSc2nccn2C)cc1	-100	-	.
C[C@@]1(C(NC(=O)c2cccs2)c2ccc(-c3ccccc3)cc2)C[C@H]1C1CCCCC1 (some centres undefined)	.	-	-
C=CCCCCCC	.	-	-
SMILES	PNC inhibitor	12-hLO inh	15-hLO-2 inh
O=C(CCc1nc2ccccc2s1)c1ccccc1	-	-	.
N#C/C(=C/c1ccc(N2CCCCC2)cc1)c1cccc(F)c1	-	-	.
O=C(NC(=S)Nc1ccc(NC(=O)c2ccco2)cc1)c1ccccc1	-88	-	.
COc1cccc(CNc2cccc3cccnc23)c1O	-94	-	-
COC(=O)[C@@]1(Cc2ccc(OC)cc2)[C@H]2c3cc(C(=O)N(C)C)n(CCc4ccc(O)c(OC)c4)c3C[C@H]2CN1C(=O)c1ccccc1	.	-	-
CCn1c(CNc2ccc(OC)cc2)nnc1SCC(=O)Nc1ccc(F)cc1	-	-	.
c1cn(CCCNc2ncnc3nc[nH]c23)cn1	-112	-	-
C#C[C@H](N)CCC(=O)O	.	-	-
CC1(C)Cc2c(C#N)c(NCCCO)nc(-c3ccccc3)c2CO1	-	-	-
CCNC(=O)NS(=O)(=O)c1cnccc1Nc1cccc(Cl)c1	-89.6	-	.
CCCC(CCC)C(=O)Nc1ccncc1	-	-	-
CCOC(=O)C1CCN(C(=O)Nc2ccc3c(c2)nc(C)n3C)CC1	-	-	-
C[C@H]1[C@H](C)CC[C@]2(C(=O)O)CC[C@]3(C)C(=CC[C@@H]4[C@]5(C)C[C@H](O)[C@@H](O)[C@@](C)(CO)[C@@H]5[C@H](O)C[C@@]43C)[C@H]12	.	-[11.4 µM]	-[11.4 µM]
O=S(=O)(c1ccc(F)cc1)N1CCN(c2ccccc2)CC1	-	-	-
O=C(C[n+]1cc(-c2ccccc2)n2c1CCC2)N1c2ccccc2Sc2ccccc21	-119	-	.
